Screening data (PubChem)
In the library only some 3.7% were active in any assay of this set; here they are far more common.
TbPYK inhibitor: qHTS of Trypanosoma Brucei Inhibitors; TbPYK enzyme, Kinase-Glo Plus ATP luminescence, 45 min; Potency, µM (series often up to 76.8 µM), inactives show top-dose activity, negative = inhibition, actives largely listed as inhibitors; actives 0.12% (n = 410,000); also: nearly all actives have a fitted effect of over 50% in size
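TbPYK + substrate in 50 mM TEA pH 7.2, 100 mM KCl, 10 mM MgCl2, 0.05% BSA, 0.01% Tween-20; cpd pinned; ADP 130 uM final; 45 min RT; Kinase-Glo Plus 10 min; luminescence endpoint.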
RE007 growth inh: qHTS Assay for Inhibitors of the HIV-1 protein Vpr; S. pombe RE007 Vpr strain, BacTiter-Glo ATP luminescence, 24 h; Potency, µM (series often up to 92.2 µM), for the others: top-dose activity change, negative = less growth, hits mostly inhibitors; actives 0.21% (n = 360,000); AID 651644, 2012; active = well fitted falling curve with a large enough effect; inconclusive = small, poorly fitted or top-dose-only effect; inactive = no such curve, though single readings can be large or run the other way; also: nearly all actives have a fitted effect of over 50% in size
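Fission yeast strain RE007, carrying one chromosomally integrated HIV-1 vpr copy, was seeded at OD 0.01 in PMG+AL medium with 23 nL pinned compound. After 24 h at 30 °C and 99% humidity, viability was read by BacTiter-Glo luminescence.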
Sm TGR block: qHTS Assay for the Inhibitors of Schistosoma Mansoni Peroxiredoxins | purified TGR, DTNB reduction, TNB absorbance 405 nm | AID 485364, 2010 | actives 3% (n = 360,000) | Potency, µM (titrated, usually from 114 µM), without a hit: at the top dose activity change, negative = inhibition, usual class: inhibitors | Schistosoma mansoni thioredoxin glutathione reductase (TGR), Q962Y6; also: nearly all actives have a fitted effect of over 60% in size
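TGR 20 nM + NADPH 100 uM (dispensed conc.), cpd preinc 15 min RT; start with NADPH (500 uM addition) then DTNB (15 mM addition). Kinetic TNB absorbance, 405 nm filter. Four-parameter Hill fit across titration.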
FMDV inh: High Throughput Screening for Foot and Mouth Disease Virus Antivirals | FMDV antiviral cell-based qHTS | Potency, µM (titrated, usually from 57.9 µM), inactives show top-dose activity change, negative = inhibition, most hits filed as inhibitors | actives 1.2% (n = 410,000) | AID 1159524, 2015; calls by dose curve; tested in HEK293T cells; also: read-out not given here; nearly all actives have a fitted effect of over 45% in size
Active calls of the source: *; ? = inconclusive; . = not tested or not shown. Unless noted, calls follow the shape of the dose curve; as a rule, active = well fitted curve in the direction sought with a large enough effect; inconclusive = small, poorly fitted or top-dose-only effect, or another doubt; inactive = no such curve, though single readings can be large; an effect the other way counts as inactive or inconclusive. % is scaled to controls: 0 for no effect and ±100 for the full control effect; potency is read from the fitted curve at half-maximal effect.

SMILES | TbPYK inhibitor | RE007 growth inh | Sm TGR block | FMDV inh
O=C1CCC(=O)N1c1ccccc1-c1ccccc1 | -5% | 4% | -25% | -14%
COCCn1c(SCCOc2ccccc2)nc2ccccc2c1=O | 2% | 31% | -1% | 25µM*
Cc1ccc(CNC(=O)c2cnc3c(-c4ccccc4)c(C)nn3c2C)o1 | -7% | . | ? | -21%
COC(=O)[C@@H]1C[C@@]2(O)[C@@H](O)[C@@H](O)[C@@H](O)C[C@H]2N1Cc1ccc(Cl)cc1 | 8% | 2% | 40µM* | 6%
NC(=O)CSCc1cccc(Br)c1 | 3% | -4% | 2% | 12%
CC1CCCC(C)N1C(=O)COC(=O)/C=C/c1ccc(Br)o1 (configuration not stated) | -20% | -14% | . | 19%
O=S(=O)(NCC(c1cccs1)S(=O)(=O)c1ccccc1)c1ccc(F)c(C(F)(F)F)c1 (configuration not stated) | 0% | . | ? | 64%
COc1ccc(NC(=O)CSC2=Nc3ccccc3C3=NC(Cc4ccccc4)C(=O)N23)cc1 (configuration not stated) | -11% | . | 2% | 10%
NC(=O)CN1C(=O)/C(=c2\sc3nc(=O)c(Cc4ccccc4)nn3c2=O)c2ccccc21 | ? | -3% | 0.35µM* | -5%
CC(C)CCNC(=O)c1ccc2c(c1)nc1n2CCCCC1 | 1% | . | 1% | -25%
Cc1ccc(O)c(CNc2ccccn2)c1 | -4% | 7% | 2% | 56%
CCOc1ccc(CCNC(=O)c2ccc(Cl)c(S(=O)(=O)N3CCOCC3)c2)cc1OCC | -9% | -2% | -2% | ?
O=C(Nc1ccc2nc3n(c(=O)c2c1)CCCC3)c1cccc([N+](=O)[O-])c1 | -10% | 2% | -10% | 1%
CCc1cccc2c(C(=O)CCl)c[nH]c12 | -5% | 22% | 7.9µM* | 28µM*
CCOc1ccc(CC(=O)C2C(=O)CC(C)(C)CC2=O)cc1OCC | -3% | -6% | 13µM* | -8%
Cc1ccc(NC2=C(Cl)C(=O)OC2OC(C)C)cc1 (configuration not stated) | 3% | 13% | 2% | -1%
Cc1ncc2c(c1CNC(=O)/C=C/c1cccs1)CCN(C(=O)C1CC(=O)OC13CCCCC3)C2 (configuration not stated) | . | . | . | -1%
COc1ccccc1NC(=O)C1=C(C)Nc2ncnn2C1c1ccc[nH]1 (configuration not stated) | -13% | . | 40µM* | -12%
O=C(CSc1cccc[n+]1[O-])CSc1cccc[n+]1[O-] | -9% | 7.9µM* | -22% | 6%
CCCc1nn2c(C)c(-c3ccccc3)nc2s1 | 2% | . | 5% | 6%
COc1cccc(CNc2ncnc3onc(-c4ccc(F)cc4)c23)c1 | 1% | . | -1% | -23%
Cc1ncc2c(c1CNC(=O)c1cncs1)CCN(C(=O)c1ccsc1)C2 | . | . | . | -14%
NC(Cc1c[nH]c2ccc(OCc3ccccc3)cc12)C(=O)O (configuration not stated) | -5% | -13% | 11µM* | -5%
Cc1ccc(-n2c3c(cc(C(=O)NCc4ccco4)c2=O)C(=O)CC(C)(C)C3)cc1 | -1% | 0% | 22µM* | -19%
CCOC(=O)c1c(-c2ccc(C)cc2)csc1NC(=O)c1cc2ccccc2oc1=O | -7% | 7% | 14µM* | 35%
SMILES | TbPYK inhibitor | RE007 growth inh | Sm TGR block | FMDV inh
O=C(CSc1ccc(Cl)cc1)N/N=C/c1ccc([N+](=O)[O-])o1 | -7% | -6% | 5.6µM* | -12%
O=C(C1=C(O)C(=O)N(c2ncccn2)C1c1cccc(Cl)c1)c1ccco1 (configuration not stated) | -1% | -17% | 45µM* | 26%
Cc1cccc(C(=O)Nc2cccc(NC(=O)c3ccccc3)c2)c1 | 0% | 2% | -5% | 7%
O=C1C2C3C=CC(CNS(=O)(=O)c4ccccc4)(O3)C2C(=O)N1c1ccc(Cl)cc1 (configuration not stated) | -10% | 3.2µM* | 4µM* | -6%
Cc1occc1-c1nnc(SCC(=O)c2c[nH]c3ccccc23)n1C | -16% | 20% | 18µM* | 13%
CN(Cc1cnccn1)Cc1nc(Cc2ccccc2Cl)no1 | 1% | -14% | 3% | -9%
C=CCc1cc(C=C2C(=O)NC(=O)NC2=O)cc(OC)c1OCc1ccc(C(=O)O)cc1 | ? | 1% | ? | -16%
Cc1ccc2nsnc2c1S(=O)(=O)Nc1cccc2nsnc12 | -12% | -3% | 45µM* | 37%
COCCN(C(=O)CCc1nnc(CCc2c[nH]c3ccccc23)o1)C(C)C | 5% | 7% | -5% | -7%
COc1ccc(-c2nc(CSCC(=O)N3CCc4ccccc4C3)c(C)o2)cc1OC | -8% | -13% | 32µM* | ?
O=[N+]([O-])/C(=C\Nc1ccc(F)cc1F)S(=O)(=O)c1ccccc1 | -8% | 15% | 10µM* | -4%
CN1C(=O)C(C)(C)c2cc(S(=O)(=O)NCc3ccc(C(=O)Nc4ccc(Cl)cc4)cc3)ccc21 | -2% | . | -4% | 32µM*
CCN1C(=O)CC(N2CCOCC2)C1=O (configuration not stated) | 2% | -15% | -10% | 2%
COC(=O)CC1c2ccccc2S(=O)(=O)N1Cc1ccccc1 (configuration not stated) | 1% | 10% | 32µM* | 25%
CCCn1c(=O)c2sccc2n2c(CCCC(=O)Nc3ccc(Oc4ccc(Cl)cc4)cc3)nnc12 | 6% | . | 6% | ?
COc1ccc([N+](=O)[O-])cc1NC(c1nnc(-c2ccccc2)o1)c1ccccc1F (configuration not stated) | 16% | . | 0% | -7%
COc1ccc(CN2CCNC(=O)C2CC(=O)NCc2cc(C)n(C)n2)c(F)c1 (configuration not stated) | -3% | 3% | 20µM* | -15%
O=S(=O)(c1ccc(-c2csc(=Nc3ccc(F)cc3)n2CCCCCCO)cc1)N1CCCC1 | -5% | . | -2% | 25µM*
CCCCc1nc2ccn(CC(=O)N(C)C)c(=O)c2n1Cc1ccc(-c2ccccc2-c2nn[nH]n2)cc1 | . | . | . | -7%
O=C1NN(c2ccccc2)C(=O)/C1=C/c1ccc(Sc2ccc(Cl)cc2)o1 | -4% | -1% | ? | ?
Cc1ccc(CN(C)c2nc(-c3cccnc3)nc3ccccc23)o1 | -5% | 3% | 40µM* | -29%
Cn1c(CCNC(=O)C2CC23CCN(C(=O)C2=CCCC2)CC3)nc2ccccc21 (configuration not stated) | . | . | . | -1%
O=C(O)CCCNC(=O)/C=C/c1ccco1 | -3% | 6% | 4.5µM* | -9%
Cc1ccc(N2C(N)=C(C#N)C(c3cccnc3)C3=C2CCCC3=O)cc1 (configuration not stated) | -12% | 19% | -19% | 4%
